Reference: PubChem BioAssay (EPA / NIEHS)
Records with an inconclusive call do not appear. Some compounds were tested as several samples or in several runs, with calls that do not always agree. The source made the active and inactive calls. Rule for the calls: active = hit-call score of the fitted dose curve at least 0.9, where 1 is the maximum; inconclusive = response in the unintended direction; inactive = score below 0.9.

target: Nuclear receptor subfamily 4 group A member 2 (Homo sapiens) (UniProt P43354); assay: ATG_NURR1_TRANS: Attagene TRANS-FACTORIAL HepG2 Assay for human Nuclear Receptor Related Protein 1 (NURR1) (AID 2282985); details: HepG2 Attagene TRANS reporter, mRNA readout
Protocol: ATG_TRANS is a cell-based, multiplexed-readout assay that uses HepG2, a human liver cell line, with measurements taken at 24 hours after chemical dosing in a 24-well plate.ATG_NURR1_TRANS is one of 30 assay component(s) measured or calculated from the ATG_TRANS assay. It is designed to make measurements of mRNA induction, a form of inducible reporter, as detected with fluorescence intensity signals by Reverse transcription polymerase chain reaction (RT-PCR) and Capillary electrophoresis technology.Data from the assay component ATG_NURR1_TRANS was analyzed into 1 assay endpoint. This assay endpoint, ATG_NURR1_TRANS, was analyzed in the positive analysis fitting direction relative to DMSO as the negative control and baseline of activity. Using a type of inducible reporter, measures of mRNA for gain-of-signal activity can be used to understand the reporter gene at the transcription factor-level as they relate to the gene NR4A2. Furthermore, this assay endpoint can be referred to as a primary readout, because this assay has produced multiple assay endpoints where this one serves a reporter gene function. To generalize the intended target to other relatable targets, this assay endpoint is annotated to the nuclear receptor intended target family, where the subfamily is orphan.
Human liver HepG2 cells are transiently transfected with multiple reporter transcription units (MRTUs) in 6-well plates using FuGene 6 reagent (Roche; 3 ml FuGene/1 mg DNA). The MRTU constructs are regulated by a cis-regulating element (promoter). […] A major difference between the CIS and TRANS system is that in CIS activities of endogenous TFs are measured, whereas the TRANS assay evaluates changes in activities of exogenous, chimeric NR-Gal4 proteins. […] At the end of 24 hour incubation, total RNA was isolated using TriZol reagent (Invitrogen). The isolated RNA is then reverse-transcribed using oligo(dT) primer and Mo-MLV reverse transcriptase (Invitrogen) with DNAse I (Ambion) treatment for 30 min. The one-tenth of the produced cDNA was amplified by PCR using Taq DNA polymerase (Invitrogen) and two reporter sequence-specific primers. The PCR products were fluorescently labeled by primer extension with 6-arboxyfluorescein (6-FAM) 5'-labeled reporter sequence-specific primer (2 min at 95 C, 20 s at 68 C and 10 min at 72 C) and these products were digested with 5U of HpaI (New England Biolabs) for 2h at 37 C. The fragments were purified using Qiaquick PCR columns (Qiagen), analyzed on an ABI 3130xL genetic analyzer (Applied Biosystems) with peak positions identified by using a set of X-rhodamine (ROX)-labeled MapMarker1000 molecular weight standards (BioVentures). The raw capillary electrophoresis data was processed using Attagraph software (Attagene).

Sequence of Nuclear receptor subfamily 4 group A member 2 (Homo sapiens) (P43354 whole entry, looked up): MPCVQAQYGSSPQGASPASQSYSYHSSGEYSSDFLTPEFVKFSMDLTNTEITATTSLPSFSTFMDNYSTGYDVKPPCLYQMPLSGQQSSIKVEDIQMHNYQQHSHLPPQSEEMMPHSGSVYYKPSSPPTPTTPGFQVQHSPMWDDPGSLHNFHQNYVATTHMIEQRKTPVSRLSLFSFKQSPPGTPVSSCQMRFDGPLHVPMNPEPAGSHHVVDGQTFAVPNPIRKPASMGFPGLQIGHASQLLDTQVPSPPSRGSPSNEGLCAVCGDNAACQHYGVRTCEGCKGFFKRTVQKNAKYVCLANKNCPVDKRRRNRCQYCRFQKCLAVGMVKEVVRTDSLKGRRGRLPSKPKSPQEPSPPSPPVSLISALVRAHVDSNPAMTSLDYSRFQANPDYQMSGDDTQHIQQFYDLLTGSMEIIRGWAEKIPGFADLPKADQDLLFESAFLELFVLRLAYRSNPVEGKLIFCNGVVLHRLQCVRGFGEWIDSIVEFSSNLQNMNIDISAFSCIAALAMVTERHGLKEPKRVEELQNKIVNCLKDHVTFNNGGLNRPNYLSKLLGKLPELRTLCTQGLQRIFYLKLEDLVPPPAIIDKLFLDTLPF

SMILES	outcome	AC50
FC(F)(F)N1C(F)(F)C(F)(F)OC(F)(F)C1(F)F	inactive	–
O=C1Cc2ccccc2N1c1c(Cl)cccc1Cl	inactive	–
Cc1ccc2ccc3ccc(C)cc3c2c1	inactive	–
CC(C)[C@@H]1CC[C@@H](C)C[C@H]1O	inactive	–
NC(=NCCCCCCN=C(N)/N=C(\N)Nc1ccc(Cl)cc1)/N=C(\N)Nc1ccc(Cl)cc1	inactive	–
C/C=C/C(=O)C1=C(C)CCCC1(C)C	–	152 µM (active)
NS(=O)(=O)O	inactive	–
Oc1ccc(Cc2ccccc2O)cc1	inactive	–
CCC1CO1 (stereo not given)	inactive	–
C=CCOCC(CO)(CO)CO	inactive	–
Cc1cc(=O)oc2cc(O)ccc12	inactive	–
Brc1ccc(Oc2ccc(Br)cc2Br)cc1	inactive	–
O=C1c2ccccc2C(=O)c2c(O)c(O)cc(O)c21	–	47 µM (active)
COC(=O)C(F)(F)C(F)(F)C(F)(F)C(F)(F)C(F)(F)F	inactive	–
C=CC(F)(F)C(F)(F)C(F)(F)C(F)(F)F	inactive	–
O=C(c1cc(O)c(O)c(O)c1)c1ccc(O)c(O)c1O	inactive	–
NCCN	inactive	–
COC(=O)C(F)(F)C(F)(F)C(F)(F)F	inactive	–
O=P(O)(O)CCC(F)(F)C(F)(F)C(F)(F)C(F)(F)C(F)(F)C(F)(F)C(F)(F)C(F)(F)F	inactive	–
CCCCCCCCCCCC(=O)O	inactive	–

SMILES	outcome	AC50
CCCCCCCCCCCCCCCCCC[N+](C)(C)Cc1ccccc1	inactive	–
NCc1cccc(CN)c1	inactive	–
CCC(=O)O	inactive	–
Oc1cc2ccccc2cc1O	inactive	–
CCCCCCCCCCCCCCC	inactive	–
C=CC(=C)CC/C=C(\C)CCC=C(C)C	inactive	–
C=CC(=O)OCCN(CC)CC	inactive	–
CCOC(=O)CN[C@@H](C(=O)N1CC[C@H]1C(=O)NCc1ccc(/C(N)=N/O)cc1)C1CCCCC1	–	3.99 µM (active)
O=C(Nc1cccc([N+](=O)[O-])c1)c1cc2ccccc2cc1O	inactive	–
Cc1cc(C(C)(C)C)c(O)c(C(C)(C)C)c1	–	0.82 µM (active)
Cc1ccccc1C(OCCN(C)C)c1ccccc1 (stereo not given)	inactive	–
O=C1OC2(c3ccccc31)c1cc(I)c(O)c(I)c1Oc1c2cc(I)c(O)c1I	inactive	25.4 µM (active)
CCCCCCCCCCCC[N+](C)(C)CCCCCCCCCCCC	inactive	–
O=C(O)CN(CCCN(CC(=O)O)CC(=O)O)CC(=O)O	inactive	–
CCOC=C(C(=O)OCC)C(=O)OCC	inactive	–
CCCCC(CC)C(=O)O (stereo not given)	inactive	–
COc1ccccc1NC(=O)c1cc2ccccc2cc1O	inactive	–
O=C(Nc1ccc(Cl)c(Cl)c1)c1cc(Cl)cc(Cl)c1O	inactive	–
FC(F)(F)C(F)(F)C(F)(F)Br	inactive	–
